GPR151 ag – activators of human GPR151, primary screen, cell-based, PathHunter beta-arrestin, luminescence | G-protein coupled receptor 151 (Homo sapiens), Q8TDV0 | PathHunter beta-arrestin GPR151 cells | activation, % at 11.2 µM | 650,000 tested, 1% active | AID 1508602, 2020; in the data active = activation above about 4.9%;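 note: 0% = median of compound wells and 100% = cells with positive control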
FBW7 activator – FBW7 E3 ligase activators, primary screen, biochemical, AlphaScreen, human. AID 1259310, 2017. normalized activity (activation), % at 26.1 µM. AlphaScreen FBW7–phospho-cyclin E peptide binding, activator screen. F-box/WD repeat-containing protein 7 (Homo sapiens), Q969H0. 650,000 tested, 0.13% active; in the data active = normalized activity above about 1.9%;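 note: purified mutant Fbw7 with reduced substrate affinity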
TEAD-YAP inh – TEAD-YAP interaction inhibition, primary screen, TEAD-YAP interaction inhibitor project, luminescence, HEK-TIYL cells; 640,000 tested, 1.4% active; inhibition, % at 9.12 µM; AID 1259422, 2018; TEAD-Gal4/YAP UAS-luciferase luminescence; in the data active = inhibition above about 32%;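 note: 0% = median of test compound wells and 100% = reference inhibitor wells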
MITF inh – MITF inhibitors, primary screen, biochemical, AlphaScreen, human. inhibition, % at 2.6 µM. AlphaScreen MITF homodimerization, bead proximity signal. Microphthalmia-associated transcription factor (Homo sapiens), O75030. 650,000 tested, 0.91% active; in the data active = inhibition above about 50%;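 note: 0% = vehicle wells with protein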
Target sequence (O75030 whole entry, looked up): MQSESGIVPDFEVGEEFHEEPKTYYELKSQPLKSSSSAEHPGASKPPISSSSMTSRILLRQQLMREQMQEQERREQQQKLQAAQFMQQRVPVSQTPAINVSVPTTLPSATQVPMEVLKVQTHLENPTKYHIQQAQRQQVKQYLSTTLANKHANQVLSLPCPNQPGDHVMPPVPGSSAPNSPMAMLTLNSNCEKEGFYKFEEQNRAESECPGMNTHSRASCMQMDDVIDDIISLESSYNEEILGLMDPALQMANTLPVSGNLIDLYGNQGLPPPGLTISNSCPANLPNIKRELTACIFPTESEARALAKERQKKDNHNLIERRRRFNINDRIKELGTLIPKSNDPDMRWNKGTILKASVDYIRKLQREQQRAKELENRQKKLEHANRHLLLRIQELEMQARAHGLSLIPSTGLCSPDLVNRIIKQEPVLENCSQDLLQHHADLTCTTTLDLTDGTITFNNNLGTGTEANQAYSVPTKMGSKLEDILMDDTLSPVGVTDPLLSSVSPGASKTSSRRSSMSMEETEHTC
An asterisk follows results filed as active. Compounds with a hit are over-represented: about 3.4% of the library has one in this group of screens.

SMILES	GPR151 ag	FBW7 activator	TEAD-YAP inh	MITF inh
CCOC(=O)CNC(=O)Cn1c(-c2cccnc2)nc2ccccc21	-2	1	-17	9
N#Cc1cccc(NC(=O)CCCc2ccccc2)c1	0	0	-41	-12
Cc1ccc(C(=O)c2sc3nc4c(cc3c2N)C(=O)CCC4)cc1	-2	0	47*	-12
O=S(=O)(Nc1ccc2c(c1)OCCO2)c1ccc(Cl)cc1	-1	0	-8	5
CC(=O)c1c(C)[nH]c(C(=O)OCC(=O)Nc2ccc(Cl)cc2C(F)(F)F)c1C	0	0	-7	-11
CC1=C(c2cccs2)[N+](=O)C(C)(c2cccc([N+](=O)[O-])c2)N1[O-] (configuration not stated)	2	0	2	2
CCOC(=O)C1=C(O)/C(=C/c2ccc(N(C)C)cc2)SC1=Nc1cccc(Cl)c1	-2	0	1	8
CC(C)N(CCNc1nc(Nc2ccc(-n3ccnc3)cc2)nc2c1ncn2-c1ccccc1)C(C)C	2	0	34*	8
Cc1nc(NCCCn2ccnc2)c2ccccc2n1	0	0	9	8
Fc1ccccc1-c1cnn2c(N3CCOCC3)ccnc12	-5	0	64*	-66
COc1ccc(Br)cc1CN1CCN(C(=O)c2ccccc2)CC1	0	0	8	43
Cc1ccc(S(=O)(=O)N(CC(=O)NCc2ccncc2)Cc2ccccc2)cc1	-1	1.9*	-2	24
COCCNC(=O)/C(C#N)=C/c1cc(C)n(-c2sc(C)c(C)c2C#N)c1C	0	0	51*	-2
CC1CN(C(=O)Cn2c(C(F)(F)F)nc3ccccc32)CC(C)O1 (configuration not stated)	3	0	4	1
CCc1c(C)sc(NC(=O)C2C3C=CC(C3)C2C(=O)O)c1C(=O)OC (configuration not stated)	-2	0	32*	12
COc1cccc(NC(=O)CN2CCN(Cc3nc(-c4ccc(F)cc4)cs3)CC2)c1	4	0	33*	15
CCC(C)(C(=O)NC1CCCC1)N(Cc1ccco1)C(=O)CNC(=O)c1ccccc1 (configuration not stated)	0	2.3*	10	7
CC(C)CS(=O)(=O)C1=NSC2=NC(=O)/C(=C\c3ccc([N+](=O)[O-])o3)C(=N)N21	0	0	0	66*
O=C(CSc1nccc(=O)[nH]1)c1ccc(O)c(O)c1	-2	0	2	55*
CC(C(=O)Nc1ccc(Br)cc1F)N1Cc2ccccc2C1=O (configuration not stated)	1	0	2	0
CC1=C(C(=O)OC(C)(C)C)C(c2ccc3c(c2)OCCO3)NC(=S)N1 (configuration not stated)	1	0	-7	4
CC(=O)N(C1=C(N(C)C)C(=O)c2ccccc2C1=O)c1ccc(Cl)c(Cl)c1	-4	-1	82*	15
CCOc1ccc(NC(=O)C(=O)NCCCN)cc1	-1	0	76*	-4
CCC(=O)NC(c1ccc(OC)cc1)c1cc([N+](=O)[O-])c2cccnc2c1O (configuration not stated)	-2	-1	-3	55*
Cc1cccc(OCCn2c(SCc3nc4ccccc4[nH]3)nc3ccccc32)c1	1	0	-16	-18
SMILES	GPR151 ag	FBW7 activator	TEAD-YAP inh	MITF inh
Cc1cc(C)n(CCCNCC(O)COCc2ccccc2)n1 (configuration not stated)	0	0	5	38
COc1ccc(C(=O)NC(C)C)cc1I	0	0	-6	7
COC(=O)c1cc2cccc(OC)c2oc1=O	-1	0	-4	-3
COc1ccc(S(=O)(=O)Nc2ccc(F)cc2F)cc1Cl	-1	0	0	-2
CC1(C(=O)NC2CCCCCC2)CCC(=O)N1CCc1ccccc1 (configuration not stated)	1	0	7	-1
Nc1cc(-c2ccccc2)nc2ccccc12	-1	0	13	3
Nc1cc(Cl)ccc1N1CCCCC1	-1	0	-14	-9
COc1cc(/C=C(\C#N)C(N)=S)ccc1O	0	0	9	9
N#Cc1ccc(C(=O)Nc2ccc(Br)cc2)c(F)c1	1	0	-51	6
C/C(=N/NC(=O)CCC(=O)Nc1ccc(Br)cc1)c1ccc(F)cc1	1	0	13	16
O=C(NC1C2CC3CC(C2)CC1C3)c1ccc(CN2CCC(O)CC2)[nH]c1=O (configuration not stated)	-1	0	4	1
CCOC(=O)c1cnc2c(OC)cccc2c1Nc1ccc(OC)c(OC)c1	0	0	45*	17
Cc1ccc(-c2c(N3CCN(c4ccccn4)CC3)c(=O)c2=O)cc1	0	0	2	9

Source: PubChem BioAssay
